“And” between values parts separate entries of the source, which are not always exact repeats. Identical values can stand only once. The source made the active and inactive calls. Cut-off read from the data, not from the text of the source, unless noted: active = parasite load remaining mostly below about 12% (no sharp cut-off); inactive = mostly above about 10%.
Columns and labels:
[1] = liver-stage malaria parasite growth inhibition, primary screen, cell-based, HepG2, luciferase luminescence, HepG2 viability (AID 624349);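 note: 100% = mean of DMSO negative control wells on the same plate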; conditions: P. berghei liver stage in HepG2, luciferase luminescence, concentration not given here; parasite load remaining: stronger effect = lower value; viability: measured here: HepG2 viability without parasites
[2] = system: Hepatitis C virus NS3 helicase; test: HCV NS3 helicase inhibitors, primary screen, biochemical, fluorescence polarization, LOPAC1280 library (AID 687035; in the data active = inhibition above about 37%); conditions: Purified HCV NS3 helicase, Cy5-dT15 ssDNA binding fluorescence polarization; stronger effect = higher value; concentration not given here
[3] = Cy5 fluorescence quenching or enhancement artefacts, artefact control for HCV NS3 helicase inhibitor project, biochemical, LOPAC1280 (AID 687037; call rule not given here); conditions: Cy5-DNA-NS3h complex fluorescence interference counterscreen
[4] = stimulators of nuclear beta-catenin in C2C12, primary screen, imaging, WNT3A-conditioned medium, mouse C2C12, NPC library (AID 1117326; in the data active = nuclear beta-catenin stimulation mostly above about 4.2%, no sharp cut-off; inactive = mostly below about 10%); conditions: stronger effect = higher value
[5] = stimulators of insulin release from INS-1E, primary screen, cell-based, 5 mM glucose, NPC library (AID 1117329;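 active = compound raises insulin release from rat beta cells at 5 mM glucose, no numeric limit stated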); conditions: rat INS-1E insulin secretion, at 10 µM, stronger effect = higher value
[6] = growth inhibition of GSK3B-pretreated HCT116 cells – cell-based, CellTiter-Glo, 0.2 to 20 µM (AID 1117336;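 active = compounds lowering colon cancer cell viability after pretreatment blocking the GSK3B kinase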); conditions: HCT116 viability after GSK3B inhibitor, at 20 µM, stronger effect = higher value
[7] = inhibition of endothelial tube formation, primary screen, imaging, VEGF stimulated, CD31 staining, tube area, NPC library (AID 1117340;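 active = compound that reduces growth-factor-driven endothelial tube area in a mixed cell culture, no cutoff stated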); conditions: VEGF-stimulated ADSC/ECFC co-culture, at 10 µM, stronger effect = higher value
[8] = glucagon-like peptide 1 release enhancers, primary assay, NCI-H716 cell line, NPC library (AID 1117341;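 active = compound raises GLP1 secretion from the human gut endocrine cells, with no numeric limit stated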); conditions: NCI-H716 cells, at 10 µM, stronger effect = higher value
[9] = HCT116 colon cancer cell growth inhibition, primary screen, CellTiter-Glo luminescence, NPC library (AID 1117342;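 active = compounds that lower survival of HCT116 colon cancer cells in the luminescence readout, no numeric limit stated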); conditions: at 20 µM (top of the series)
[10] = CellTiter-Glo luminescent readout of SW480 viability loss, NPC library primary (AID 1117343;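 active = compounds that lower viability of the colon cancer cells in the luminescence readout, with no numeric limit stated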); conditions: CellTiter-Glo luminescence; at 20 µM (top of the series)
[11] = decreased DLD-1 cellular survival, CellTiter-Glo luminescent readout, NPC compound collection, primary HTS (AID 1117346;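 active = compounds that lower survival of DLD-1 colon cancer cells in the luminescence readout, no cutoff given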); conditions: DLD-1 viability, CellTiter-Glo luminescence; at 20 µM (top of the series)
[12] = target: 6-phosphogluconate dehydrogenase, decarboxylating (Homo sapiens) (UniProt P52209); test: 6PGD enzyme inhibitors, primary screen, biochemical, human, recombinant enzyme, NADPH absorbance (AID 1159550;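 active = at least 20% inhibition of 6-phosphogluconate dehydrogenase activity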); conditions: recombinant 6PGD, NADPH absorbance 341 nm; at 10 µM; stronger effect = higher value
[13] = Cy5 fluorescence interference with SSB-bound oligo, artefact control for HCV NS3 helicase inhibitor project, biochemical, NIH Clinical Collection, E. coli SSB (AID 743268; call rule not given here)
[14] = system: Hepatitis C virus NS3 helicase; test: HCV NS3 helicase inhibitors, primary screen, biochemical, fluorescence polarization, NIH Clinical Collection (AID 743270; call rule not given here); conditions: NS3 helicase binding to Cy5-dT15 DNA, stronger effect = higher value, concentration not given here
[15] = target: Single-stranded DNA-binding protein (Escherichia coli (strain K12)) (UniProt P0AGE0); test: E. coli SSB displacement from DNA, counter-screen for HCV NS3 helicase inhibitor project, biochemical, fluorescence polarization, NIH Clinical Collection (AID 743271; in the data active = inhibition above about 28%); conditions: stronger effect = higher value, concentration not given here
[16] = fluorescence interference in NS3h assay format, artefact control for HCV NS3 helicase inhibitor project, biochemical, NIH Clinical Collection (AID 743272; call rule not given here;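 note: HCV NS3 helicase with a Cy5 labelled single stranded DNA probe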); conditions: fluorescence interference counterscreen, stronger effect = lower value

Sequence of 6-phosphogluconate dehydrogenase, decarboxylating (Homo sapiens) (P52209 whole entry, looked up): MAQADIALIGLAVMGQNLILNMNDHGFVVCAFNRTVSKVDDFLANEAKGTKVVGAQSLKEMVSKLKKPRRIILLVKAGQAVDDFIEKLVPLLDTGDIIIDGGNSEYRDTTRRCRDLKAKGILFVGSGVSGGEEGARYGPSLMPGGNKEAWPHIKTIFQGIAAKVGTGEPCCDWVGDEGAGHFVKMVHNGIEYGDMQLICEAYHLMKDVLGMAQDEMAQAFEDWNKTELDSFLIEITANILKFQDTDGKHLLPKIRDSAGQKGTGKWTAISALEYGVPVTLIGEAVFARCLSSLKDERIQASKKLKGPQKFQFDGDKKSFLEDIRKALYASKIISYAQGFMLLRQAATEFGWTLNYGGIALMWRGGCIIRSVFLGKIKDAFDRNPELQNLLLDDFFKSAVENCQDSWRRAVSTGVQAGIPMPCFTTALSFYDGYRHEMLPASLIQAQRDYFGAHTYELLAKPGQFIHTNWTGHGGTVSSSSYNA

Cc1nc2sccn2c(=O)c1CCN1CCC(=C(c2ccc(F)cc2)c2ccc(F)cc2)CC1
active: viability decrease [6] 86.2% | inhibition of viability [9] 90.6% | viability decrease (inhibition) [10] 133% | viability decrease (inhibition) [11] 105%
91.8%: viability [1]
inactive: parasite load remaining [1] 16.8% | inhibition [2] 0% | fluorescence ratio (interference) [3] 0.9 | nuclear beta-catenin stimulation ([4]; at 10 µM) 13.4% | insulin secretion stimulation [5] 2% | tube area decrease [7] 28.7% | GLP1 secretion stimulation [8] 10.9% | inhibition [12] 13.5%
4.3%: nuclear beta-catenin stimulation ([4]; stimulation, at 2 µM)

C[C@]12C=CC(=O)C=C1CC[C@H]1[C@@H]3C[C@@H](O)[C@](O)(C(=O)CO)[C@@]3(C)C[C@H](O)[C@@]12F
-0.2%: nuclear beta-catenin stimulation ([4]; stimulation, at 2 µM)
inactive: parasite load remaining [1] 59.1% and 78.5% and 29.4% | inhibition [2] -2% | fluorescence ratio (interference) [3] 1 | nuclear beta-catenin stimulation ([4]; at 10 µM) -1.1% | insulin secretion stimulation [5] -0.5% | viability decrease [6] 8.2% | tube area decrease [7] -16.1% | GLP1 secretion stimulation [8] -3.1% | inhibition of viability [9] 11% | viability decrease (inhibition) [10] 13.3% | viability decrease (inhibition) [11] 14.8% | inhibition [12] -17.6%
105% and 93.7% and 75%: viability [1]

O=c1c(O)c(-c2ccc(O)c(O)c2)oc2cc(O)cc(O)c12
inactive: parasite load remaining [1] 49.9% and 67.9% | inhibition [2] 2% | fluorescence ratio (interference) [3] 0.9 | nuclear beta-catenin stimulation ([4]; at 10 µM) 2.6% | insulin secretion stimulation [5] -2.9% | GLP1 secretion stimulation [8] 5.9% | inhibition of viability [9] 4.5% | viability decrease (inhibition) [11] 46.2%
active: viability decrease [6] 81.4% | tube area decrease [7] 42.7% | viability decrease (inhibition) [10] 70.2% | inhibition [12] 26.1%
108% and 73.7%: viability [1]
1.7%: nuclear beta-catenin stimulation ([4]; stimulation, at 2 µM)

C#CCN(C)Cc1ccccc1
48.5% and 89.5% and 94.1%: viability [1]
3.2%: nuclear beta-catenin stimulation ([4]; stimulation, at 2 µM)
inactive: parasite load remaining [1] 33.9% and 101% and 59.8% | inhibition [2] -3% | fluorescence ratio (interference) [3] 1 | nuclear beta-catenin stimulation ([4]; at 10 µM) 2.1% | insulin secretion stimulation [5] 4.5% | viability decrease [6] 23.6% | tube area decrease [7] 3.1% | GLP1 secretion stimulation [8] 2.3% | inhibition of viability [9] 2.23% | viability decrease (inhibition) [10] -22.7% | viability decrease (inhibition) [11] 2.6% | inhibition [12] 0.126%

C[n+]1ccccc1/C=N/O
133% and 101% and 76.5%: viability [1]
-0.6%: nuclear beta-catenin stimulation ([4]; stimulation, at 2 µM)
inactive: parasite load remaining [1] 55.9% and 86% and 126% | fluorescence ratio [13] 1 | inhibition [14] -3.18% | inhibition [15] -0.48% | fluorescence ratio [16] 0.96 | nuclear beta-catenin stimulation ([4]; at 10 µM) -0.7% | insulin secretion stimulation [5] 2.2% | viability decrease [6] 15.7% | tube area decrease [7] -4.4% | GLP1 secretion stimulation [8] -3.1% | inhibition of viability [9] 1.77% | viability decrease (inhibition) [10] -3.4% | viability decrease (inhibition) [11] 0.4% | inhibition [12] -6.73%

CC(=O)Oc1ccccc1C(=O)O
inactive: parasite load remaining [1] 80.4% and 75.4% and 33.3% | inhibition [2] -3% | fluorescence ratio (interference) [3] 1 | nuclear beta-catenin stimulation ([4]; at 10 µM) -0.3% | insulin secretion stimulation [5] 0.1% | viability decrease [6] -8.9% | tube area decrease [7] 9.2% | GLP1 secretion stimulation [8] -3.4% | inhibition of viability [9] -5.9% | viability decrease (inhibition) [10] -3.9% | viability decrease (inhibition) [11] -4.2% | inhibition [12] 15.9%
0.2%: nuclear beta-catenin stimulation ([4]; stimulation, at 2 µM)
71.3% and 95.3% and 127%: viability [1]

CCCN(CCC)C(=O)C(CCC(=O)O)NC(=O)c1ccccc1 (configuration not stated)
0.3%: nuclear beta-catenin stimulation ([4]; stimulation, at 2 µM)
inactive: inhibition [2] -4% | fluorescence ratio (interference) [3] 0.9 | nuclear beta-catenin stimulation ([4]; at 10 µM) -0.6% | insulin secretion stimulation [5] 1.3% | viability decrease [6] -11.7% | tube area decrease [7] -25.9% | GLP1 secretion stimulation [8] 0.4% | inhibition of viability [9] -4.15% | viability decrease (inhibition) [10] -0.1% | viability decrease (inhibition) [11] -14.6% | inhibition [12] 1.53%

CC[N+](CC)(CC)CCOc1cccc(OCC[N+](CC)(CC)CC)c1OCC[N+](CC)(CC)CC
-1.4%: nuclear beta-catenin stimulation ([4]; stimulation, at 2 µM)
inactive: inhibition [2] -2% | fluorescence ratio (interference) [3] 1 | nuclear beta-catenin stimulation ([4]; at 10 µM) -0.5% | insulin secretion stimulation [5] -1.3% | viability decrease [6] -8.1% | tube area decrease [7] -2.2% | GLP1 secretion stimulation [8] 1.9% | inhibition of viability [9] 8.8% | viability decrease (inhibition) [10] -6.2% | viability decrease (inhibition) [11] -5.3% | inhibition [12] 7.66%

CNC[C@H](O)c1cccc(O)c1
1.7%: nuclear beta-catenin stimulation ([4]; stimulation, at 2 µM)
77.3% and 99.6%: viability [1]
inactive: parasite load remaining [1] 64.7% and 44.2% | inhibition [2] -1% | fluorescence ratio (interference) [3] 1 | nuclear beta-catenin stimulation ([4]; at 10 µM) 1.9% | insulin secretion stimulation [5] 0% | viability decrease [6] -4.6% | tube area decrease [7] -2.9% | GLP1 secretion stimulation [8] 1.4% | inhibition of viability [9] 3.8% | viability decrease (inhibition) [10] 12.3% | viability decrease (inhibition) [11] -9.9% | inhibition [12] 10.8%

Nc1ccc(S(=O)(=O)Nc2ccnn2-c2ccccc2)cc1
-0.2%: nuclear beta-catenin stimulation ([4]; stimulation, at 2 µM)
49.4% and 69.4% and 93.2%: viability [1]
inactive: parasite load remaining [1] 33% and 120% and 106% | inhibition [2] 1% | fluorescence ratio (interference) [3] 1 | nuclear beta-catenin stimulation ([4]; at 10 µM) 0.1% | insulin secretion stimulation [5] -1.3% | viability decrease [6] -8.8% | tube area decrease [7] -4.8% | GLP1 secretion stimulation [8] 3.3% | inhibition of viability [9] -9.2% | viability decrease (inhibition) [10] 6.4% | viability decrease (inhibition) [11] -3.95% | inhibition [12] -9.54%

NCCCCCC(=O)O
104% and 74.3% and 90.5%: viability [1]
-1%: nuclear beta-catenin stimulation ([4]; stimulation, at 2 µM)
inactive: parasite load remaining [1] 112% and 74.1% and 56.9% | inhibition [2] 1% | fluorescence ratio (interference) [3] 0.9 | nuclear beta-catenin stimulation ([4]; at 10 µM) 2.8% | insulin secretion stimulation [5] -1.3% | viability decrease [6] -23% | tube area decrease [7] 15.9% | GLP1 secretion stimulation [8] 1.1% | inhibition of viability [9] -10.8% | viability decrease (inhibition) [10] 9.9% | viability decrease (inhibition) [11] -9.4% | inhibition [12] 11.8%

Reference: PubChem BioAssay
